These results are taken from PubChem BioAssay (NCATS).

Where “and” joins values, the source holds several entries; their conditions need not be identical. Equal entries are not always repeated. Inconclusive results are not listed. Unmarked numbers belong to inactive results. Calls of active or inactive are those of the source. Calls follow the shape of the dose curve; as a rule, active = well fitted curve in the direction sought with a large enough effect; inconclusive = small, poorly fitted or top-dose-only effect, or another doubt; inactive = no such curve, though single readings can be large; an effect the other way counts as inactive or inconclusive.

Experiment [1] in a line: Viability qHTS for spleen associated tyrosine kinase inhibitor (SYKi) naive MV4-11 cells (AID 1963823). Also: nearly all actives have a fitted effect of over 40% in size. The procedure, abridged:
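SYKi-naive MV4-11 AML cells, 500 per well, were exposed to library compounds for 72 hr at 37 C, 5% CO2. Viability was then read by CellTiter-Glo luminescence after 10 min at room temperature.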

The nature of experiment [2]: Viability qHTS for spleen associated tyrosine kinase inhibitor (SYKi) drug resistant MV4-11 cells (AID 1963824). Also: nearly all actives have a fitted effect of over 35% in size. Summed up:
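SYK-inhibitor-resistant MV4-11 AML cells were seeded at 500 per well onto compound and cultured 72 hours (37 °C, 5% CO2). CellTiter-Glo was then added, and after 10 min at room temperature, luminescence gave viability.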

Experiment [3] is described as follows: Cellular viability qHTS for adrenocortical cancer (ACC) cell line SW-13 (AID 1963989). Also: nearly all actives have a fitted effect of over 65% in size.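 As to activity (max response): cells grown in serum-free medium with ITS supplement; % is scaled to controls: 0 for no effect and ±100 for the full control effect.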 The following applies: SW-13 ACC cells viability, CellTiter-Glo, 48 h; activity (max response): hits give low values. The procedure, abridged: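 IC50 and maximal-response values come from four-parameter logistic fits of titration data. SW-13 cells in serum-free medium received compounds (up to 46 uM final) for 48 h before CellTiter-Glo luminescence.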

The nature of experiment [4]: Cellular viability qHTS for adrenocortical cancer (ACC) cell line NCI-H295R (AID 1963990). Also: nearly all actives have a fitted effect of over 60% in size. The procedure, abridged:
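Adrenocortical carcinoma cells, suspended at 300 000 cells/mL in serum-free DMEM plus ITS, rested overnight before pin transfer of compound. After two days' incubation, ATP-dependent luminescence was recorded and curve-fitted.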
Potency is read from the fitted curve at half-maximal effect.

Turning to `CC(=O)O[C@@H]1CC2C3CCc4cc(OC(=O)c5ccccc5)ccc4C3CCC2(C)[C@H]1OC(C)=O` (some centres not stated), the Potency result in experiment [1], in experiment [2] and in experiment [4] was “inactive” in each case. Moreover, the activity (max response) in experiment [3] was 3.65%.
For `NC(CC1c2ccccc2Oc2ccccc21)(C(=O)O)C1CC1C(=O)O` (configuration not stated), the Potency result in experiment [1], in experiment [2] and in experiment [4] was “inactive” each time. In addition, the activity (max response) in experiment [3] was 1.03%.
In the case of `COc1cc(N2CCN(C(C)=O)CC2)ccc1Nc1ncc(Cl)c(Nc2ccc(N3CCN(C(C)=O)CC3)cc2OC)n1`, the Potency was 291 nM (active) and 372 nM (active) in experiment [1]; 366 nM (active) and 1.05 µM (active) in experiment [2]; 25.1 µM (active) in experiment [3]; 12.6 µM (active) in experiment [4].
With `COc1cc(F)ccc1-c1ncnc(Nc2cccc(CS(C)(=N)=O)c2)n1` (configuration not stated), the Potency in experiment [1] is 1.16 µM (active); in experiment [2] it was 1.16 µM (active); in experiment [3] it was 6.31 µM (active); in experiment [4], 7.08 µM (active).
As for `O=C(NCCc1c[nH]c2ccccc12)c1cccnc1`, the Potency in experiment [1] was 0.0019 µM (active). The Potency entry in experiment [2] and in experiment [4] was “inactive” throughout. In experiment [3], the activity (max response) was -4.89%.
As for `CCCCNC(=O)NS(=O)(=O)c1ccc(C)cc1`, the Potency entry in experiment [1], in experiment [2] and in experiment [4] was “inactive” throughout. Moreover, the activity (max response) in experiment [3] is 2.87%.
`CCN(c1cc(C#CCN2CCOCC2)cc(C(=O)NCc2c(C)cc(C)[nH]c2=O)c1C)C1CCC(N(C)CCOC)CC1` (configuration not stated): the Potency entry in experiment [1], in experiment [2] and in experiment [4] was “inactive” throughout. For the same molecule, the activity (max response) in experiment [3] is 7.49%.
Consider `N[C@H](C(=O)O)c1ccc(O)cc1`, for which the Potency result in experiment [1], in experiment [2] and in experiment [4] was “inactive” in each case. Also, in experiment [3], the activity (max response) was 5.01%.
`CC1(C)CN(C(=O)c2ccc(-c3cccc4nc(NC(=O)C5CC5)nn34)cc2)C1`: the results for the Potency in experiment [1] and in experiment [2] were 6.61 µM (active) and 16.4 µM (active), respectively. Moreover, the activity (max response) in experiment [3] was 2.66%. The Potency result in experiment [4] is “inactive”.
For `CC(=O)c1ccc(O)c(C(N)=O)c1` the same measures were “inactive”, “inactive”, 17.1% and “inactive”.
The corresponding values for `CC(=O)N[C@H]1[C@H](O[C@@H]2c3ccc(c(Cl)c3)Oc3cc4cc(c3O[C@@H]3O[C@H](CO)[C@@H](O)[C@H](O)[C@H]3NC(=O)CCCCCCCC(C)C)Oc3ccc(cc3Cl)C[C@H]3NC(=O)[C@H](N)c5ccc(O)c(c5)Oc5cc(O)cc(c5)[C@H](NC3=O)C(=O)N[C@H]4C(=O)N[C@H]3C(=O)N[C@@H]2C(=O)N[C@@H](C(=O)O)c2cc(O)cc(O[C@H]4O[C@H](CO)[C@@H](O)[C@H](O)[C@@H]4O)c2-c2cc3ccc2O)O[C@H](CO)[C@@H](O)[C@@H]1O` are “inactive”, “inactive”, 11.6% and “inactive”.
For `CC(COc1ccccc1)NN` (configuration not stated) the same measures were “inactive”, “inactive”, 12.2% and “inactive”.
Turning to `CCCOc1ccn2c(C(C)=O)cc(-c3ccccc3S(C)(=O)=O)c2c1`, the Potency in experiment [1] is 20.9 µM (active); in experiment [2] it was 14.8 µM (active). Moreover, the activity (max response) in experiment [3] was 0.517%. For the same molecule, the Potency entry in experiment [4] is “inactive”.
Regarding `CC(C)(C)c1ccc(O)c(O)c1`, the Potency in experiment [1] is 9.69 µM (active); in experiment [2], 6.11 µM (active); in experiment [3], 10 µM (active); in experiment [4], 8.91 µM (active).
For `Cn1cncc1C(N)(c1ccc(Cl)cc1)c1ccc2c(c1)c(-c1cccc(Cl)c1)cc(=O)n2C` (configuration not stated) the same measures were 1.05 µM (active), 1.86 µM (active), 6.31 µM (active) and 3.55 µM (active).
In the case of `O=C(CCCl)NCCc1ccccc1`, the Potency result in experiment [1], in experiment [2] and in experiment [4] was “inactive” each time. Further, the activity (max response) in experiment [3] was -1.73%.
As to `C[C@@]12C(=O)OC(=O)[C@]1(C)[C@H]1CC[C@@H]2O1`, the Potency in experiment [1] is 2.63 µM (active); in experiment [2] it was 2.63 µM (active); in experiment [3], 15.8 µM (active); in experiment [4], 3.98 µM (active).
With `COc1cc(OC)c2c(=O)[nH]c(-c3cc(C)c(OCCO)c(C)c3)nc2c1`, the Potency in experiment [1] was 14.6 µM (active); in experiment [2] it was 13 µM (active) and 9.34 µM (active). In addition, the activity (max response) in experiment [3] was -6.15%. Further, the Potency result in experiment [4] was “inactive”.
For the molecule `COc1ccc(CNC(=O)c2cc(-c3cncc(Cl)c3)cnc2-c2ccccn2)nc1OC`, the Potency entry in experiment [1], in experiment [2] and in experiment [4] was “inactive” in each case. The activity (max response) in experiment [3] was -20.5%.
For `O=C(O)C[C@H](O)C[C@H](O)/C=C/c1c(C2CC2)nc2ccccc2c1-c1ccc(F)cc1`, the Potency was 461 nM (active) and 525 nM (active) in experiment [1]; 164 nM (active) and 235 nM (active) in experiment [2]; 3.16 µM (active) in experiment [3]; 3.55 µM (active) in experiment [4].
As for `C[C@@H]1CC(=O)Nc2cccc(-c3ccc4c(c3)c(-c3cnn(C)c3)nn4C)c2N1`, the Potency in experiment [1] was 2.09 µM (active); in experiment [2] it was 1.32 µM (active). In addition, in experiment [3], the activity (max response) is -3.66%. Also, the Potency entry in experiment [4] was “inactive”.
For `CN(C)C(N)=NC(=N)N` the same measures were “inactive”, “inactive”, 1.52% and “inactive”.
On to `O=C(NCc1cccc(O)c1)Nc1nc(-c2ccncc2)cs1`, for which the Potency in experiment [1] was 10.3 µM (active); in experiment [2], 16.4 µM (active). Also, the activity (max response) in experiment [3] was -22.1%. In experiment [4], the Potency entry was “inactive”.
